Laboratory results as given in PubChem BioAssay (NCI).
About 83,000 compounds went through this panel and 20% of them were active in at least one assay; those are over-represented in the sample as a whole.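 Activity criterion: percent growth below 10, measured after cells in 96-well plates were exposed to a single compound concentration for 48 hours.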 A number with no mark means an inactive call. The source made the active and inactive calls.

Experiments:
Experiment in all cases: NCI-60 one-dose screen, 48 h (100 = growth as untreated, 0 = no growth, -100 = all killed)
Settings in all cases: 10 µM unless noted
SR leukemia = tested on: SR leukemia
OVCAR-8 ovarian = tested on: OVCAR-8 ovarian
OVCAR-5 ovarian = tested on: OVCAR-5 ovarian
OVCAR-4 ovarian = tested on: OVCAR-4 ovarian
SK-OV-3 ovarian = tested on: SK-OV-3 ovarian
IGROV1 ovarian = tested on: IGROV1 ovarian
OVCAR-3 ovarian = tested on: OVCAR-3 ovarian
HS 578T breast = tested on: HS 578T breast
NCI/ADR-RES ovarian = tested on: NCI/ADR-RES ovarian
T-47D breast = tested on: T-47D breast
BT-549 breast = tested on: BT-549 breast
MDA-MB-435 melanoma = tested on: MDA-MB-435 melanoma
SW-620 colon = tested on: SW-620 colon
MCF7 breast = tested on: MCF7 breast
HCT-116 colon = tested on: HCT-116 colon
HCC-2998 colon = tested on: HCC-2998 colon
KM12 colon = tested on: KM12 colon
RPMI-8226 leukemia = tested on: RPMI-8226 leukemia

SMILES: O=C(CCC(=O)N1CCOCC1)OCCCCCCSc1ccc([N+](=O)[O-])c2nonc12
- growth (SR leukemia): -2.69% (active)
- growth (OVCAR-8 ovarian): -6.75% (active)
- growth (OVCAR-5 ovarian): -20.1% (active)
- growth (OVCAR-4 ovarian): -83.7% (active)
- growth (SK-OV-3 ovarian): 39.8%
- growth (IGROV1 ovarian): -88.7% (active)
- growth (OVCAR-3 ovarian): -66.9% (active)
- growth (HS 578T breast): -8.04% (active)
- growth (NCI/ADR-RES ovarian): 2.86% (active)
- growth (T-47D breast): -36.2% (active)
- growth (BT-549 breast): -52.5% (active)
- growth (MDA-MB-435 melanoma): -88.1% (active)
- growth (SW-620 colon): -54.9% (active)
- growth (MCF7 breast): -57.7% (active)
- growth (HCT-116 colon): -54.7% (active)
- growth (HCC-2998 colon): -69.4% (active)
- growth (KM12 colon): -68.7% (active)

SMILES: Oc1cccc2ccc(-c3nnc(SCc4ccc(O)c5ncccc45)o3)nc12
- growth (SR leukemia): 26.1%
- growth (RPMI-8226 leukemia): 2.55% (active)
- growth (OVCAR-5 ovarian): 40.9%
- growth (OVCAR-4 ovarian): 20.5%
- growth (SK-OV-3 ovarian): 12.3%
- growth (IGROV1 ovarian): 13.4%
- growth (OVCAR-3 ovarian): 2.66% (active)
- growth (HS 578T breast): 8.45% (active)
- growth (NCI/ADR-RES ovarian): 17.3%
- growth (T-47D breast): 16%
- growth (BT-549 breast): 15.9%
- growth (MDA-MB-435 melanoma): 12%
- growth (SW-620 colon): 19.2%
- growth (MCF7 breast): 4.96% (active)
- growth (HCT-116 colon): 5.66% (active)
- growth (HCC-2998 colon): 27.6%
- growth (KM12 colon): 8.28% (active)

SMILES: CN1CCN(Cc2ccc(NC(=O)c3cncc(C#Cc4cnc5ccc(OCC6(C)COC6)nn45)c3)cc2C(F)(F)F)CC1
- growth (SR leukemia): -13.9% (active)
- growth (OVCAR-8 ovarian): -15.3% (active)
- growth (OVCAR-5 ovarian): -73.2% (active)
- growth (OVCAR-4 ovarian): -54.7% (active)
- growth (SK-OV-3 ovarian): -90.8% (active)
- growth (IGROV1 ovarian): -63.8% (active)
- growth (OVCAR-3 ovarian): -74.5% (active)
- growth (HS 578T breast): -50.2% (active)
- growth (NCI/ADR-RES ovarian): -58.1% (active)
- growth (T-47D breast): -49.9% (active)
- growth (BT-549 breast): -62% (active)
- growth (MDA-MB-435 melanoma): -90.9% (active)
- growth (SW-620 colon): -44.8% (active)
- growth (MCF7 breast): -76% (active)
- growth (HCT-116 colon): -75.5% (active)
- growth (HCC-2998 colon): -89.6% (active)
- growth (KM12 colon): -82.1% (active)

SMILES: Nn1c(N/N=C/c2nc3ccccc3s2)n[nH]c1=S
- growth (SR leukemia): 108%
- growth (OVCAR-8 ovarian): 107%
- growth (OVCAR-5 ovarian): 103%
- growth (OVCAR-4 ovarian): 85.8%
- growth (SK-OV-3 ovarian): 118%
- growth (IGROV1 ovarian): 82.2%
- growth (OVCAR-3 ovarian): 118%
- growth (HS 578T breast): 110%
- growth (NCI/ADR-RES ovarian): 118%
- growth (T-47D breast): 108%
- growth (MDA-MB-435 melanoma): 110%
- growth (SW-620 colon): 105%
- growth (MCF7 breast): 93.7%
- growth (HCT-116 colon): 107%
- growth (HCC-2998 colon): 123%

SMILES: CCN(CC)CCn1c2ccc(O)cc2c2sc3cc(OC)ccc3c(=O)c21
- growth (SR leukemia): -13.4% (active)
- growth (OVCAR-8 ovarian): 19.3%
- growth (OVCAR-5 ovarian): 44.7%
- growth (OVCAR-4 ovarian): 28.2%
- growth (SK-OV-3 ovarian): 74.7%
- growth (IGROV1 ovarian): 19.2%
- growth (OVCAR-3 ovarian): 41.8%
- growth (HS 578T breast): 63.6%
- growth (NCI/ADR-RES ovarian): 20.8%
- growth (T-47D breast): 59.3%
- growth (BT-549 breast): 68.1%
- growth (MDA-MB-435 melanoma): 19.4%
- growth (SW-620 colon): -50.8% (active)
- growth (MCF7 breast): -55.2% (active)
- growth (HCT-116 colon): -46% (active)
- growth (HCC-2998 colon): 36.6%
- growth (KM12 colon): 25%

SMILES: CC(c1ccccc1)N1CSc2nc3ncncc3n2C1 (stereo unspecified)
- growth (SR leukemia): 88.2%
- growth (RPMI-8226 leukemia): 26.4%
- growth (OVCAR-5 ovarian): 39.7%
- growth (OVCAR-4 ovarian): 27.1%
- growth (SK-OV-3 ovarian): 24.8%
- growth (IGROV1 ovarian): 45.5%
- growth (OVCAR-3 ovarian): 33.1%
- growth (HS 578T breast): 64.2%
- growth (NCI/ADR-RES ovarian): 26.7%
- growth (T-47D breast): 34%
- growth (BT-549 breast): 59%
- growth (MDA-MB-435 melanoma): 23.5%
- growth (SW-620 colon): 41.1%
- growth (MCF7 breast): 5.38% (active)
- growth (HCT-116 colon): 19.2%
- growth (HCC-2998 colon): 23.8%

SMILES: FC(F)(F)c1cc(Nc2cccc(Oc3ccc(NC4=NCCN4)nc3)c2)ccc1Cl
- growth (SR leukemia): -28.1% (active)
- growth (OVCAR-8 ovarian): 30.8%
- growth (OVCAR-5 ovarian): 3.8% (active)
- growth (OVCAR-4 ovarian): 28.2%
- growth (SK-OV-3 ovarian): 71%
- growth (IGROV1 ovarian): -1.17% (active)
- growth (OVCAR-3 ovarian): -40.3% (active)
- growth (HS 578T breast): 39.7%
- growth (NCI/ADR-RES ovarian): -10.6% (active)
- growth (T-47D breast): 23.4%
- growth (BT-549 breast): 44.7%
- growth (SW-620 colon): -75.8% (active)
- growth (MCF7 breast): -42.5% (active)
- growth (HCT-116 colon): -48.5% (active)
- growth (HCC-2998 colon): -58% (active)

SMILES: Cc1ccc(-c2cc3nc(C(Cl)Cl)nc(C)n3n2)cc1
- growth (SR leukemia): 113%
- growth (OVCAR-8 ovarian): 102%
- growth (OVCAR-5 ovarian): 104%
- growth (OVCAR-4 ovarian): 118%
- growth (SK-OV-3 ovarian): 84.2%
- growth (IGROV1 ovarian): 72.2%
- growth (OVCAR-3 ovarian): 104%
- growth (HS 578T breast): 107%
- growth (NCI/ADR-RES ovarian): 110%
- growth (T-47D breast): 94.6%
- growth (BT-549 breast): 115%
- growth (MDA-MB-435 melanoma): 110%
- growth (SW-620 colon): 107%
- growth (MCF7 breast): 88.3%
- growth (HCT-116 colon): 108%
- growth (HCC-2998 colon): 115%
- growth (KM12 colon): 99.1%
